# From PubChem BioAssay
# TDP1 cell noCPT: qHTS for Inhibitors of human tyrosyl-DNA phosphodiesterase 1 (TDP1): qHTS in cells in absence of CPT; DT40 Tdp1-/- hTDP1 cells, no CPT, ATP luminescence, 48 h; Potency, µM (titrated, usually from 46.2 µM), inactives show at the top dose activity change, negative = growth inhibition, usual class: inhibitors; 15% of 420,000 active; AID 686978, 2013; note: potency is the fitted concentration of half-maximal effect; nearly all actives have a fitted effect of over 55% in size
#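 Stably hTDP1-transfected Tdp1-null chicken DT40 cells were treated with library compounds minus camptothecin and grown for at least 48 hr at 37 °C, after which cellular ATP was quantified by luminescence.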
# Gal4-VP16 FLuc: counter-screen for ROR gamma inhibitors: Gal4-VP16 reporter; 3.5% of 310,000 active; AID 2546; Drosophila S2 Gal4-VP16 UAS-luciferase, luminescence, 20 h; Potency, µM (titrated, usually from 53.6 µM), inactives show at the highest dose activity, negative = inhibition, usual class: inhibitors;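 note: Gal4-VP16 expression switched on by copper sulfate through the metallothionein promoter; potency is the fitted concentration of half-maximal effect; nearly all actives have a fitted effect of over 50% in size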
# DT40 TDP1 CPT: growth inhibition of DT40 Tdp1-/-;hTDP1 cells with camptothecin (screen for TDP1 inhibitors); chicken DT40 Tdp1-/-;hTDP1 cells + 20 nM CPT, ATP luminescence, 48 h; Potency, µM (highest dose often 46.2 µM), for inactives: at the highest dose activity change, negative = growth inhibition, usual class: inhibitors; 12% of 420,000 active; AID 686979; note: potency is the fitted concentration of half-maximal effect; nearly all actives have a fitted effect of over 55% in size
#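 Chicken DT40 Tdp1-/- cells stably complemented with human TDP1 were seeded at 400 cells/well in medium containing 20 nM camptothecin, exposed to pin-transferred compounds, and grown at 37 °C for at least 48 hr. Viability was read as ATP luminescence.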
# RORgamma inh: ROR gamma (mouse) transcription inhibition. P51450. Drosophila S2 Gal4-RORgamma UAS-luciferase reporter, 20 h. Potency, µM (titrated, usually from 53.6 µM), without a hit: at the top dose activity change, negative = inhibition, most hits filed as inhibitors. 5.4% of 310,000 active; note: potency is the fitted concentration of half-maximal effect; nearly all actives have a fitted effect of over 60% in size
# Target sequence (P51450 whole entry, looked up, the tested form may be a part): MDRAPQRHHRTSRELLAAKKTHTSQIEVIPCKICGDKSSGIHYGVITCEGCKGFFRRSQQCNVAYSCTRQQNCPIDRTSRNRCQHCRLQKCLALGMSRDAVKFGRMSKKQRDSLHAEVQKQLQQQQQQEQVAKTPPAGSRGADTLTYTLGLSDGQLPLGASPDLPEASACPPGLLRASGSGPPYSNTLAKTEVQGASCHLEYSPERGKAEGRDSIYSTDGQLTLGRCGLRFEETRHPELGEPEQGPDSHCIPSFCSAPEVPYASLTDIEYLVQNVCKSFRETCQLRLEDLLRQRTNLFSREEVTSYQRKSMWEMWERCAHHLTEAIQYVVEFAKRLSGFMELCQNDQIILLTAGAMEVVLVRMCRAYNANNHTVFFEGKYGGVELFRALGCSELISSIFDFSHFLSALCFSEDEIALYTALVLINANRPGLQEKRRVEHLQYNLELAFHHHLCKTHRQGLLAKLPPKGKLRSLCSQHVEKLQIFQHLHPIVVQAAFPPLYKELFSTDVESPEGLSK
#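 Luciferase reporter read in Schneider cells carrying Gal4-RORγ (mouse) and UAS-Photinus luciferase; cells given compound 1 h before 700 uM copper sulfate induction, then incubated 20 h at ambient temperature.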
# ELG1 DNA repair: blocks ELG1-dependent DNA repair in HEK293T cells | Potency, µM (highest dose often 46.1 µM), for the others: top-dose activity change, negative = inhibition, actives largely listed as inhibitors | HEK293T ELG1-luciferase reporter, luminescence, 16 h; DNA damage induced by 5-fluorouridine | 2.3% of 330,000 active; note: potency is the fitted concentration of half-maximal effect; nearly all actives have a fitted effect of over 55% in size
#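 Step one: seed 2,000 cells per well. Step two: pin-transfer compound or DMSO alongside 5-fluorouridine. Step three: incubate 16 hr, 37 °C, 5% CO2. Step four: add ONE-Glo, wait 30 min, read luminescence.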
# IL-1B inflam inh: blocks inflammasome-driven IL-1 beta release | THP-1 LPS/ATP IL-1B secretion, AlphaLISA, 16 h; active compounds read low | 4.7% of 360,000 active | activity change, % at 57.5 µM | AID 743279; in the data active = activity change below about -50%; inconclusive = mostly about -30% to -49%
#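 Secreted IL-1B measured by AlphaLISA bead assay after 16 h compound exposure of THP-1 cells; compounds (final up to 57.5 uM) added 1 h before LPS (250 ng/mL) and ATP (1.25 mM) stimulation; lower signal means less secretion.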
# * marks the source's active call; other numbers are inactive results; ? = inconclusive; nt = no result shown; [ ] = remark or other dose. Rows were chosen to be rich in hits. Some 21% of all compounds tested hit in one or more screens of this group. Unless noted, calls come from the whole dose curve; as a rule, active = well fitted curve in the direction sought with a large enough effect; inconclusive = small, poorly fitted or top-dose-only effect, or another doubt; inactive = no such curve, though single readings can be large; an effect the other way counts as inactive or inconclusive. % is set by controls: 0 for no effect and ±100 for the full control effect.
SMILES,TDP1 cell noCPT,Gal4-VP16 FLuc,DT40 TDP1 CPT,RORgamma inh,ELG1 DNA repair,IL-1B inflam inh
CCOc1ccc2nc(NC(=O)c3cnc(C)cn3)sc2c1,20.6µM*,5.62µM*,14.6µM*,1.78µM*,2.3%,-9.7
Cc1onc(-c2ccccc2)c1C(=O)NCc1ccc2c(c1)OCO2,-15.1%,-41.0%,1.8%,?,?,7.4
Cc1ccc(C(=O)Nc2ccccc2C(=O)NCc2ccco2)cc1S(=O)(=O)N1CCCCC1,16.4µM*,?,?,-7.0%,11.6µM*,1.7
COc1ccc(NC(=O)CN(C)C(=O)c2cccc(S(=O)(=O)N3CC4(C)CC3CC(C)(C)C4)c2)cc1 (stereo not drawn),?,nt,?,nt,-4.7%,-71.8*
O=C(Cn1nc(CNc2ccc(Cl)cc2)[n+]2c1CCCCC2)c1ccccc1,8.2µM*,-2.1%,5.17µM*,23.2%,?,-52.5*
Cn1c(=O)c(-c2cccs2)nc2cnc(N3CCOCC3)nc21,27.4%,-6.9%,9.4%,1.0%,nt,nt
CNc1nc(Cl)c(SC)c(NCc2cccc(OC)c2)n1,23.1µM*,-7.3%,?,22.8%,-1.1%,37.2
CC(C)COc1ccc(C(=S)N2CCCC2)cc1,?,nt,?,nt,nt,-28.3
Cc1cc2oc(C(=O)NCC(c3ccco3)N3CCCC3)c(C)c2cc1C (stereo not drawn),20.6µM*,nt,?,nt,nt,-2.5
Cc1ccsc1CN(C)CC(=O)Nc1ccc([N+](=O)[O-])cc1Cl,?,2.9%,-3.6%,10.3%,-1.6%,-78.9*
CCN1C(c2ccccc2)=C(c2ccccc2)S/C1=C\C=C1/SC(=S)N(C)C1=O,9.2µM*,nt,13µM*,nt,nt,-16.6
Cc1c(C(=S)Nc2ccccc2)cnn1-c1ccc([N+](=O)[O-])cc1,?,?,16.4µM*,?,?,0.0
O=[N+]([O-])c1ccc(NNC(=S)Nc2ccccc2)cc1,2.82µM*,?,4.47µM*,?,?,-18.4
Cc1ccn2cc(-c3cccc(NC(=O)c4cccs4)c3)nc2c1,20.6µM*,?,?,-26.8%,-7.2%,-98.8*
CCOC(=O)C[C@H]1c2ccccc2S(=O)(=O)N1Cc1cccc(C(F)(F)F)c1,12.6µM*,nt,?,nt,nt,22.6
COC(=O)c1c(NC(=O)Nc2ccc(Cl)cc2)sc(C)c1C,?,-12.1%,?,?,?,27.9
O=C(CC[C@H]1O[C@@H](n2ccc(=O)[nH]c2=O)[C@H](O)[C@@H]1O)N[C@H](Cc1ccccc1)C(=O)NCc1ccccc1,25.5%,nt,0.2%,nt,nt,13.7
Cc1ccc2c(c1)[C@H]1[C@H](CO2)[C@H](c2ccccc2)[C@]2(C)C(=O)Nc3cc(F)c(F)cc3C(=O)N12,?,nt,?,nt,-4.2%,?
COC(=O)/C(=N/Nc1ccccc1)N1CCCc2ccccc21,?,1.0%,?,-34.4%,5.0%,-26.7
COc1ccc(C(=O)NCC(=O)OCc2nc(N)nc(Nc3ccccc3C)n2)cc1,4.8%,nt,16.2%,nt,-2.6%,-15.0
CCC1Oc2ccc(C)cc2N(CC(=O)NCc2ccc(OC)cc2)C1=O (stereo not drawn),-15.3%,nt,-27.3%,nt,nt,nt
COCCn1c(C)cc(O)c(C(c2ccccc2OC)N2CCCCC2)c1=O (stereo not drawn),5.4%,nt,-1.4%,nt,nt,nt
Cc1ccc(C)c(NC(=O)N2CCC(N3CCN(Cc4ccc(F)cc4)C(=O)C3=O)CC2)c1,0.1%,nt,-22.0%,nt,nt,nt
COc1ccc(S(=O)(=O)N(CC(=O)Nc2ccc(S(=O)(=O)N3CCOCC3)cc2)Cc2ccc(F)cc2)cc1,14.6µM*,-4.4%,20.6µM*,24.5%,?,-21.3
CCOC(=O)[C@]12CCCC=C1N(CCc1ccc(OC)c(OC)c1)C(=O)[C@H](CC(=O)NCCc1ccccc1OC)C2,16.4µM*,nt,13µM*,nt,nt,-3.1
SMILES,TDP1 cell noCPT,Gal4-VP16 FLuc,DT40 TDP1 CPT,RORgamma inh,ELG1 DNA repair,IL-1B inflam inh
CCc1cc(-c2nnn(CCC3COCCO3)c2CC)ccc1-c1cn(CCc2c[nH]c3ccccc23)nn1 (stereo not drawn),11.6µM*,nt,16.4µM*,nt,nt,12.6
O=C(c1ccco1)N1c2ccccc2Sc2ccccc21,?,-7.4%,?,-4.7%,-19.7%,-50.2*
CCN(CC(=O)Nc1c(F)cccc1F)C(=O)c1ccc(COc2ccccc2)cc1,?,nt,?,nt,6.9%,8.1
OC[C@@H]1CN(Cc2cccc(C(F)(F)F)c2)C[C@H](n2cnc3c(NCc4ccncc4)ncnc32)O1,?,nt,?,nt,nt,-22.4
O=C(C1COc2ccccc2O1)N1CCN(c2ccc([N+](=O)[O-])cc2)CC1 (stereo not drawn),20.6µM*,nt,?,nt,?,-84.0*
COCCOC(=O)c1c(C)oc2ccc(OC(=O)c3c(OC)cccc3OC)cc12,16.4µM*,0.9%,?,?,?,29.0
CC(NC(=O)CSc1cccc(C(F)(F)F)c1)c1ccccc1 (stereo not drawn),?,?,?,?,-18.1%,6.4
COc1ccc(CNC(=O)Cn2cnc3c(OCc4ccccc4)ncnc32)cc1,?,nt,-19.6%,nt,13.9%,43.6
O=C(Cn1cnc2c(OCc3ccccc3)ncnc21)NCc1ccc2[nH]ccc2c1,16.4µM*,nt,?,nt,?,6.8
CCSC1=N/C(=C\c2ccc(-c3ccccc3[N+](=O)[O-])o2)C(=O)S1,?,-7.4%,3.9%,0.8%,2.8%,0.0
